Experiment [1] is described as follows: Viability qHTS for spleen associated tyrosine kinase inhibitor (SYKi) naive MV4-11 cells (AID 1963823). Note: nearly all actives have a fitted effect of over 40% in size. In outline: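 Seeding of 500 SYKi-naive MV4-11 cells per well onto pre-dispensed compounds preceded a 72 hr incubation at 37 C. Luminescent CellTiter-Glo signal, read after 10 min at room temperature, reflected viable cells.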
(qHTS replaces the single test concentration by a dilution series.)

The nature of experiment [2]: Viability qHTS for spleen associated tyrosine kinase inhibitor (SYKi) drug resistant MV4-11 cells (AID 1963824). Note: nearly all actives have a fitted effect of over 35% in size. In outline: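 CellTiter-Glo luminescence, read 10 min after reagent addition, reports viability after a 72 hr compound exposure. Cells are an MV4-11 line made resistant to SYK inhibition, seeded at 500 per well onto compound-containing plates.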
A short description of experiment [3]: Cellular viability qHTS for adrenocortical cancer (ACC) cell line SW-13 (AID 1963989).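 For activity (max response): cells grown in serum-free medium with ITS supplement; % is set by controls: 0 for no effect and ±100 for the full control effect.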 Note: nearly all actives have a fitted effect of over 65% in size. The following applies: SW-13 ACC cells viability, CellTiter-Glo, 48 h; activity (max response): stronger effect = lower value. In outline:
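48 h treatment, SW-13 in ITS/DMEM serum-free; doses up to 46 uM; readout CellTiter-Glo luminescence; curve fit four-parameter logistic.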

Experiment [4] is described as follows: Cellular viability qHTS for adrenocortical cancer (ACC) cell line NCI-H295R (AID 1963990). Note: nearly all actives have a fitted effect of over 60% in size. In outline: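 Compound titrations (up to 46 uM final) are applied to NCI-H295R cultures for 48 h at 37C. Viable cell number is estimated by CellTiter-Glo signal, normalised to DMSO and doxorubicin controls.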

Structures are written as SMILES. Values joined by “and” are separate entries in the source; they are usually repeats but may differ in a detail not shown here. Equal entries are not always repeated. Inconclusive results are not listed. Unmarked numbers belong to inactive results. Active and inactive are the calls of the source. Calls come from the whole dose curve; as a rule, active = well fitted curve in the direction sought with a large enough effect; inconclusive = small, poorly fitted or top-dose-only effect, or another doubt; inactive = no such curve, though single readings can be large; an effect the other way counts as inactive or inconclusive.
Potency is the fitted concentration of half-maximal effect.

Regarding `CNC1(C)C2CCC(C2)C1(C)C` (configuration not stated), the Potency entry in experiment [1], in experiment [2] and in experiment [4] was “inactive” throughout. The activity (max response) in experiment [3] was -10.9%.
Consider `CCCCCN(CCCCC)C(=O)C(CCC(=O)O)NC(=O)c1ccc(Cl)c(Cl)c1` (configuration not stated), for which the Potency entry in experiment [1], in experiment [2] and in experiment [4] was “inactive” each time. Further, the activity (max response) in experiment [3] is 5.36%.
As to `CC(C)C[C@@H](N)C(=O)O`, the Potency entry in experiment [1], in experiment [2] and in experiment [4] was “inactive” in each case. Also, the activity (max response) in experiment [3] was 8.35%.
`C[C@@H]1C[C@H]2[C@@H]3C[C@H](F)C4=CC(=O)C(Cl)=C[C@]4(C)[C@@]3(F)[C@@H](O)C[C@]2(C)[C@@]1(O)C(=O)CO`: the Potency in experiment [1] is 4730 nM (active); in experiment [2], 11900 nM (active). The activity (max response) in experiment [3] is -6.49%. In addition, the Potency entry in experiment [4] is “inactive”.
As to `CN(C)C/C=C/C(=O)Nc1cccc(C(=O)Nc2cccc(Nc3ncc(Cl)c(-c4c[nH]c5ccccc45)n3)c2)c1`, the Potency entry in experiment [1] is “inactive”. The Potency was 3.7 nM (active) in experiment [2], 316 nM (active) in experiment [3] and 1120 nM (active) in experiment [4].
With `C/C=C/C(=O)N(CC)c1ccccc1C`, the Potency entry in experiment [1], in experiment [2] and in experiment [4] was “inactive” in each case. The activity (max response) in experiment [3] was 5.92% and 3.5%.
In the case of `CC1=C(CO)C(=O)O[C@@H]([C@@H](C)[C@H]2CC[C@H]3[C@@H]4C[C@H]5O[C@]56[C@@H](O)C=CC(=O)[C@]6(C)[C@H]4CC[C@]23C)C1`, the Potency is 296 nM (active) in experiment [1]; 317 nM (active) and 263 nM (active) in experiment [2]; 1580 nM (active) in experiment [3]; 447 nM (active) in experiment [4].
`COc1cc2ncnc(Oc3cccc(NC(=O)Nc4cc(C(C)(C)C(F)(F)F)on4)c3)c2cc1OC`: the Potency in experiment [1] was 164 nM (active); in experiment [2], 291 nM (active). In addition, in experiment [3], the activity (max response) was -26.2%. The Potency result in experiment [4] was “inactive”.
As to `NC(=O)c1ccccc1Nc1ccnc(Nc2cccc(O)c2)n1`, the Potency in experiment [1] was 372 nM (active); in experiment [2], 326 nM (active); in experiment [3], 17800 nM (active); in experiment [4], 12600 nM (active).
With `O=C1CCCc2c(O)cccc21`, the Potency entry in experiment [1], in experiment [2] and in experiment [4] was “inactive” throughout. The activity (max response) in experiment [3] was -6.15%.
On to `CO[C@H]1O[C@@H]2O[C@@]3(C)CC[C@H]4[C@H](C)CC[C@@H]([C@H]1C)[C@@]24OO3`, for which the results for the Potency in experiment [1] and in experiment [2] were 1320 nM (active) and 934 nM (active), respectively. Moreover, the activity (max response) in experiment [3] is 0.283%. Moreover, the Potency entry in experiment [4] was “inactive”.
Taken in the same sequence, the figures for `CCN(CC)CCNC(C(=O)OCCC(C)C)c1ccccc1` (configuration not stated) were “inactive”, “inactive”, -2.2% and “inactive”.
For `Cc1ccccc1OCC(O)CO` (configuration not stated), in that order: “inactive”, “inactive”, -4.04% and “inactive”.
For `CC(=O)Oc1cc(C(C)C)c(OCCN(C)C)cc1C`, in that order: 1.1 nM (active), “inactive”, 12.6% and “inactive”.
Regarding `CCN(CC)CCc1nc(-c2ccccc2)no1`, the Potency entry in experiment [1], in experiment [2] and in experiment [4] was “inactive” in each case. For the same molecule, the activity (max response) in experiment [3] was -1.01%.
As to `CCOCCn1c(N2CCCN(C)CC2)nc2ccccc21`, the Potency result in experiment [1], in experiment [2] and in experiment [4] was “inactive” throughout. Besides, in experiment [3], the activity (max response) is -8.77%.
On to `C[C@H]1[C@H](C)CC[C@]2(C(=O)O)CC[C@]3(C)C(=CC[C@@H]4[C@@]5(C)CC[C@H](O)C(C)(C)[C@@H]5CC[C@]43C)[C@H]12`, for which the Potency in experiment [1] is 23500 nM (active); in experiment [2], 20900 nM (active). Moreover, in experiment [3], the activity (max response) is -4.55%. Also, the Potency result in experiment [4] is “inactive”.
As to `CCN1CCN(c2cc(-c3ccc(F)cc3)c3c(n2)CCCCCC3)CC1`, the Potency result in experiment [1], in experiment [2] and in experiment [4] was “inactive” each time. Besides, in experiment [3], the activity (max response) was -1.29%.
In the case of `CCOC(=O)c1ccccc1O`, the Potency result in experiment [1], in experiment [2] and in experiment [4] was “inactive” each time. In addition, in experiment [3], the activity (max response) was -1.17%.
`O=C1Nc2nc(-c3c(O)cccc3OCC3CC3)cc([C@@H]3CCCNC3)c2CO1`: the Potency in experiment [1] was 2910 nM (active); in experiment [2], 4.11 µM (active) and 5.25 µM (active); in experiment [3], 22400 nM (active); in experiment [4] it was 17800 nM (active).
For `CCCCCCCCCCCCCCCC[N+](C)(C)CC`, the Potency is 299 nM (active) in experiment [1], 668 nM (active) in experiment [2], 5170 nM (active) in experiment [3] and 7310 nM (active) in experiment [4].
Take `COc1cc(C(N)=O)ccc1NC(=O)[C@@H]1N[C@@H](CC(C)(C)C)[C@@]2(C(=O)Nc3cc(Cl)ccc32)[C@H]1c1cccc(Cl)c1F`: the Potency in experiment [1] is 5900 nM (active); in experiment [2], 4680 nM (active); in experiment [3], 15800 nM (active); in experiment [4] it was 11200 nM (active).
For the molecule `CC(C)(C)C(=O)NCCCC(=O)O`, the Potency entry in experiment [1], in experiment [2] and in experiment [4] was “inactive” each time. Also, the activity (max response) in experiment [3] is 7.9%.
Take `COc1cc(C(=O)NC2CCCNC2)cc(OC)c1OC` (configuration not stated): the Potency entry in experiment [1], in experiment [2] and in experiment [4] was “inactive” in each case. In addition, the activity (max response) in experiment [3] was 8.49%.
As for `C[C@]12C=CC(=O)C=C1CC[C@@H]1[C@@H]2[C@@H](O)C[C@@]2(C)[C@H]1CC[C@]2(O)C(=O)CO`, the Potency entry in experiment [1], in experiment [2] and in experiment [4] was “inactive” throughout. In experiment [3], the activity (max response) is -7.97% and -0.878%.
As for `COc1ccc2c(c1)[C@]1(C[C@H]1c1ccc3c(/C=C/c4ccc(CN5C[C@@H](C)O[C@@H](C)C5)cc4)n[nH]c3c1)C(=O)N2`, the Potency in experiment [1] was 105 nM (active); in experiment [2] it was 332 nM (active); in experiment [3] it was 14100 nM (active); in experiment [4], 6310 nM (active).
Turning to `CC[C@@H](C)Nc1cc(C(=O)NC2CC3CC[C@@H](C2)N3c2ccc(C(=O)C3CC3)cn2)c(C)cc1C(N)=O` (some centres not stated), the Potency is 13 nM (active) in experiment [1], 25.9 nM (active) in experiment [2], 178 nM (active) in experiment [3] and 355 nM (active) in experiment [4].
Turning to `COc1cc(N2CCC(N3CCN(C)CC3)CC2)ccc1Nc1ncc(Cl)c(Nc2ccccc2S(=O)(=O)C(C)C)n1`, the Potency was 92 nM (active) and 148 nM (active) in experiment [1]; 116 nM (active) and 209 nM (active) in experiment [2]; 5010 nM (active) in experiment [3]; 1120 nM (active) in experiment [4].
